The list is not random: actives were taken first. Their share in the collection is about 3.4%.
JMJD2E inh: qHTS Assay for Inhibitors of Human Jumonji Domain Containing 2E (JMJD2E). Lysine-specific demethylase 4E (Homo sapiens), B2RXH2. JMJD2E catalytic domain, FDH-coupled NADH fluorescence (FDH is formaldehyde dehydrogenase). Potency, µM (highest dose often 57.1 µM), most hits filed as inhibitors. 1.6% of 230,000 active. AID 2147, 2009; active = well fitted inhibition curve with a large enough effect, not every such curve was filed as active; inconclusive = small, poorly fitted or top-dose-only effect, or another doubt; inactive = no such curve, though single readings can be large or run the other way; also: nearly all actives have a fitted effect of over 50% in size
Target sequence (B2RXH2 1-337 limits assumed): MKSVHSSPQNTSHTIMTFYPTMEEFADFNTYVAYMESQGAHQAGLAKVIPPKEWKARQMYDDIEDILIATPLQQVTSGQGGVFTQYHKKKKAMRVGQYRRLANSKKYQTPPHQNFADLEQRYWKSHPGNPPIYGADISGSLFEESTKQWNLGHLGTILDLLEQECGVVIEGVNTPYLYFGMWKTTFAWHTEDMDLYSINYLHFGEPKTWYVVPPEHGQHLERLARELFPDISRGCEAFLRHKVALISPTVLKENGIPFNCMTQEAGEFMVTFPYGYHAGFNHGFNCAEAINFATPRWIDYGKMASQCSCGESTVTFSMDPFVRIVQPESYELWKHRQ
GoLoco inh red: qHTS Assay for Inhibitors of RGS12 GoLoco Motif Activity (Red Fluorophore). Potency, µM (top dose mostly 61.6 µM), hits mostly inhibitors. AID 880, 2007. Guanine nucleotide-binding protein G(i) subunit alpha-1 (Homo sapiens), P63096. 0.44% of 230,000 active. Gai1:RGS12 GoLoco peptide FP, rhodamine, 10 min; active = well fitted inhibition curve with a large enough effect, not every such curve was filed as active; inactive = no such curve, though single readings can be large or run the other way; also: nearly all actives have a fitted effect of over 30% in size
Tau fluor counter: Counterscreen qHTS for Inhibitors of Tau Fibril Formation, Fluorescence Polarization; Potency, µM (highest dose often 57.7 µM); AID 1463, 2008; tau K18 P301L Alexa594 fluorescence, heparin fibrillization; 0.93% of 280,000 active; also: nearly all actives have a fitted effect of over 55% in size
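Human K18 P301L tau (15 uM unlabeled plus 0.24 uM Alexa 594-labeled, final) in 100 mM sodium acetate pH 7 was mixed with compound and 20 uM heparin and incubated 6 hr at 37 C.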
Tau fibril FP: qHTS for Inhibitors of Tau Fibril Formation, Fluorescence Polarization | K18 P301L tau heparin fibrillization, Alexa594 FP, 6 h | Potency, µM (doses to about 57.7 µM), usual class: inhibitors | 0.39% of 280,000 active; also: nearly all actives have a fitted effect of over 55% in size
Target sequence (P10636 561-689 P618L limits assumed): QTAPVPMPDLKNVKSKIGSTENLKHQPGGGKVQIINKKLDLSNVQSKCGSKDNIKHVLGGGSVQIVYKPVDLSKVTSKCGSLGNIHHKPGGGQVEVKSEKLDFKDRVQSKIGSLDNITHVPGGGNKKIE
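Steps: dispense K18 P301L tau (15 uM plus 0.24 uM Alexa 594 tracer, final) in pH 7 sodium acetate; add compound; add heparin (20 uM final); incubate 6 hr, 37 C; add ThT (30 uM final); after 1 hr ambient, read FP.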
Tau fibril ThT: qHTS for Inhibitors of Tau Fibril Formation, Thioflavin T Binding | AID 1460, 2008 | Potency, µM (top dose mostly 57.4 µM), actives largely listed as inhibitors | Microtubule-associated protein tau (Homo sapiens), P10636 | recombinant tau K18 P301L (four-repeat tau fragment), heparin-induced fibrillization, ThT fluorescence | 2.1% of 270,000 active; also: nearly all actives have a fitted effect of over 55% in size
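In this qHTS, human K18 P301L tau is incubated with compound and heparin for 6 hr at 37 C, and Thioflavin T fluorescence then reports fibril load.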
Numbers stand for hits; i = inactive; ? = inconclusive; nt = not tested or not shown; [ ] = another dose, or the depositor's remark. Unless noted, calls follow the shape of the dose curve; as a rule, active = well fitted curve in the direction sought with a large enough effect; inconclusive = small, poorly fitted or top-dose-only effect, or another doubt; inactive = no such curve, though single readings can be large; an effect the other way counts as inactive or inconclusive.

SMILES | JMJD2E inh | GoLoco inh red | Tau fluor counter | Tau fibril FP | Tau fibril ThT
COc1cc(C)ccc1OCCSc1nc2ccc(NC(C)=O)cc2s1 | nt | nt | ? | 25µM | i
COc1ccc(CNC(=O)CCCn2c(=O)c3cccn3c3ccc(F)cc32)cc1OC | nt | nt | i | i | i
NC(=S)n1[nH]c(-c2ccc([N+](=O)[O-])cc2)c(N=Nc2cccc(Cl)c2)c1=O | i | i | 14µM[quencher] | i | 13µM
Cc1cc(N2CCCC2)ccc1/C=C1/C(=O)N(C)C(=S)N1C | i | i | i | ? | ?
CCCCN(C)CC(O)Cn1cc(/C=C/C(=O)c2ccc(OCC)cc2)c2ccccc21 (stereo not drawn) | nt | nt | ? | i | 11µM
CCOc1ccccc1CNC(=O)Cn1nc(C)c2nn(-c3ccc(Cl)cc3)c(C)c2c1=O | nt | nt | i | i | i
COc1ccc(CCNC(=O)Cn2nnc(-c3cccc(C(F)(F)F)c3)n2)cc1OC | nt | nt | i | i | i
CCCOC(=O)c1c(NC(=O)C(C)Sc2nc(-c3ccccc3)cc(C(F)(F)F)n2)sc(C(=O)N(C)C)c1C (stereo not drawn) | nt | nt | i | i | ?
O=C1CC(c2nc3ccccc3n2CCCOc2ccccc2)CN1c1ccc(F)cc1 (stereo not drawn) | nt | nt | i | i | ?
CCCCN(CC)CCNC(=O)C1CCN(c2nnc(C)c3c(C)n(-c4ccc(C)cc4)nc23)CC1 | nt | nt | i | i | i
COc1ccc(C(C(=O)Nc2ccc(C(C)C)cc2)N(C)C(=O)Cc2cccs2)cc1 (stereo not drawn) | nt | nt | i | i | ?
Oc1ccc2oc3c(c2c1C=NCc1ccncc1)CCCC3 | ? | i | ? | ? | 16µM
Oc1ccc(N=Nc2ccc(Br)cc2)c(O)c1 | i | i | ? | i | 3.5µM
CO[C@@H]1/C=C\O[C@]2(C)Oc3c(C)c(O)c4c(O)c(cc(O)c4c3C2=O)NC(=O)/C(C)=C\C=C/[C@H](C)[C@@H](O)[C@H](C)[C@H](O)C(C)[C@H](OC(C)=O)[C@@H]1C (stereo partly drawn) | nt | i[14.2 µM] | nt | nt | nt
COc1cc(CNc2ccc(O)cc2)cc(Br)c1OCc1ccccc1 | ? | i | 12.6µM[quencher] | ? | 25.1µM
O=C(Nc1ccc(Cl)cc1)N[C@@H]1c2c(ccc3ccccc23)OC[C@@H]1CO | i | i | ? | 32µM | i
Cc1nc(-c2coc3c(CN(C)C)c(O)ccc3c2=O)cs1 | 28µM | i | i | i | i
Cc1ccccc1OCCSc1nc2ccc(NC(=O)c3cccs3)cc2s1 | nt | nt | ? | 10µM | i
COC(=O)CCC(=O)OC1(C)C(=O)C2=COC(c3ccc(OC)cc3)=CC2=C(Br)C1=O (stereo not drawn) | i | i | i | ? | 12.6µM
Cc1ccc(S(=O)(=O)NC2=C(N3CCN(c4ccccc4F)CC3)C(=O)c3ccccc3C2=O)cc1 | i | i | ? | i | 15.8µM
CC1(C)N=C(SCc2ccc(Cl)cc2)c2ccccc2N1 | nt | nt | 10µM[quencher] | i | ?
CC(C)(C)OC(=O)N1CCC(c2c(C(=O)NCCCN3CCc4ccccc4C3)cnn2-c2ccccc2)CC1 | nt | nt | i | i | i
Cc1ccccc1OCCSc1nc2ccc(NC(=O)c3ccccc3)cc2s1 | nt | nt | ? | 11µM | i
CCOCC(=O)N1CCC(Cc2ccccc2)CC1 | i | i | i | i | i
CN(C)c1ccc(C(CNS(=O)(=O)c2ccc3ccccc3c2)c2c[nH]c3ccccc23)cc1 (stereo not drawn) | i | i | 8.91µM[quencher] | i | i
SMILES | JMJD2E inh | GoLoco inh red | Tau fluor counter | Tau fibril FP | Tau fibril ThT
COc1ccccc1CC(=O)Nc1ccc2nc(N3CCC(C)CC3)cc(C)c2c1 | nt | nt | ? | i | i
COc1cccc(C(=O)c2sc(Nc3ccc(C)cc3C)c(S(=O)(=O)c3ccccc3)c2N)c1 | nt | nt | i | i | i
COc1ccc(C)cc1N=Nc1ccc(O)c2ncccc12 | 25µM | i | ? | i | ?
O=C(CCn1cnc2onc(-c3ccc(F)cc3)c2c1=O)N1CCN(c2cccc(Cl)c2)CC1 | nt | nt | ? | i | i
COc1ccccc1-c1cc(C(=O)Nc2ccc(F)cc2F)no1 | i | i | i | i | i
FC(F)(F)c1cccc(NC(=S)NCC2COc3ccccc3O2)c1 (stereo not drawn) | i | i | ? | 25µM | i
CCC(=O)c1ccc(OCC(O)CN2CCN(C(c3ccccc3)c3ccccc3)CC2)cc1 (stereo not drawn) | i | i | i | i | i
CCOc1ccc(NC(=S)Nc2ccc(OCC)cc2)cc1 | i | i | i | i | ?
